Measured values: PubChem BioAssay (EPA / NIEHS)
Inconclusive results are not listed. Activity calls are given as the source filed them. Rule for the calls: active = hit-call score of the fitted dose curve at least 0.9, where 1 is the maximum; inconclusive = response in the unintended direction; inactive = score below 0.9.

Test: Tanguay_ZF_120hpf_TR_legacy: (Legacy) Oregon State University Tanguay Lab 120 Hour Post-fertilization zebrafish Assay for Touch Response (AID 2283667)
Method in brief: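 Tropical 5D wild-type zebrafish embryos statically exposed to 120 hpf at 28°C, sealed and dark-covered, 0.64% DMSO final; touch response scored as present/absent by brightfield microscopy at 120 hpf. Trimethyltin chloride 5 uM positive control; dead embryos not scored.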

Compound	outcome	AC50
CC(Cl)(Cl)C(=O)O	inactive	–
CCC1(c2ccccc2)C(=O)N=C(O)NC1=O (stereo not given)	inactive	–
CCCCCCCc1ccc(O)cc1	inactive	–
CCCCN(CCCC)SN(C)C(=O)Oc1cccc2c1OC(C)(C)C2	inactive	–
OCC1CO1 (stereo not given)	inactive	–
Cc1ccc(N)cc1N	inactive	–
ClC1=C(Cl)C2(Cl)C3C(Cl)C(Cl)CC3C1(Cl)C2(Cl)Cl (stereo not given)	inactive	–
[N-]=[N+]=[N-]	inactive	–
CC(C)(C)c1ccc(O)cc1	inactive	–
c1nc[nH]n1	inactive	–
O=C(O)C1C(C(=O)O)C2(Cl)C(Cl)=C(Cl)C1(Cl)C2(Cl)Cl (stereo not given)	inactive	–
CCCCN(CCCC)N=O	inactive	–
O=[N+]([O-])c1ccccc1	inactive	–
CSC(C)(C)C=NO	inactive	–
c1cc2c3c(cccc3c1)CC2	inactive	–
Nc1cc2c3c(c1)C(c1ccccc1)=N[C@@H](NC(=O)c1cccnc1)C(=O)N3CC2	inactive	–
ClC(Cl)c1ccccc1	inactive	–
CCOC(=O)c1ccccc1C(=O)OCC	inactive	–
COCCOCCO	inactive	–
Cc1ccc(O)cc1C	inactive	–
c1ccc2c(c1)Nc1ccccc1S2	inactive	–
CCOP(=S)(OCC)SCSCC	inactive	–
O=P(Oc1ccccc1)(Oc1ccccc1)Oc1ccccc1	inactive	–
c1ccc(OP(Oc2ccccc2)Oc2ccccc2)cc1	inactive	–
CCN(CC)c1ccccc1	inactive	–
CCOP(=S)(Oc1ccc([N+](=O)[O-])cc1)c1ccccc1 (stereo not given)	inactive	–
CCC(C)(C)c1ccc(O)cc1	–	48.3 µM (active)
O=C(O)C(Cl)Cl	inactive	–
CCCN(CCC)c1c([N+](=O)[O-])cc(C(C)C)cc1[N+](=O)[O-]	inactive	–
CCNc1nc(Cl)nc(NC(C)(C)C)n1	inactive	–
